Experimental data: PubChem BioAssay (NCI)
Compounds without any hit were thinned out: in the full panel of roughly 83,000, 20% have a hit.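 For each line, cells grew in 96-well plates with the test compound present at a single concentration for 48 hours.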 Unmarked numbers belong to inactive results. Calls of active or inactive are those of the source. How the source made its calls: active means growth percent below 10; inactive means the rest.

What was measured:
Assay in all cases: NCI-60 one-dose screen, 48 h (100 = growth as untreated, 0 = no growth, -100 = all killed)
Details in all cases: 10 µM unless noted
NCI-H23 lung = system: NCI-H23 lung
NCI-H226 lung = system: NCI-H226 lung
NCI-H322M lung = system: NCI-H322M lung
HOP-62 NSCLC = system: HOP-62 NSCLC
NCI-H460 lung = system: NCI-H460 lung
HOP-92 NSCLC = system: HOP-92 NSCLC
NCI-H522 lung = system: NCI-H522 lung
A549/ATCC NSCLC = system: A549/ATCC NSCLC
786-0 renal = system: 786-0 renal
COLO 205 colon = system: COLO 205 colon
DU-145 prostate = system: DU-145 prostate
K-562 leukemia = system: K-562 leukemia
MALME-3M melanoma = system: MALME-3M melanoma
MDA-MB-231 breast = system: MDA-MB-231 breast
RXF 393 renal = system: RXF 393 renal
SF-268 CNS = system: SF-268 CNS
SF-295 CNS = system: SF-295 CNS
SF-539 CNS = system: SF-539 CNS
UACC-257 melanoma = system: UACC-257 melanoma
M14 melanoma = system: M14 melanoma

| SMILES | growth (NCI-H23 lung) | growth (NCI-H226 lung) | growth (NCI-H322M lung) | growth (HOP-62 NSCLC) | growth (NCI-H460 lung) | growth (HOP-92 NSCLC) | growth (NCI-H522 lung) | growth (A549/ATCC NSCLC) | growth (786-0 renal) | growth (COLO 205 colon) | growth (DU-145 prostate) | growth (K-562 leukemia) | growth (MALME-3M melanoma) | growth (MDA-MB-231 breast) | growth (RXF 393 renal) | growth (SF-268 CNS) | growth (SF-295 CNS) | growth (SF-539 CNS) | growth (UACC-257 melanoma) | growth (M14 melanoma) |
| --- | --- | --- | --- | --- | --- | --- | --- | --- | --- | --- | --- | --- | --- | --- | --- | --- | --- | --- | --- | --- |
| CN1CCC(c2c[nH]c3ccccc23)C1 (stereo not given) | 88.9% | 106% | 118% | 84.3% | 124% | 92.9% | 79.5% | 122% | 99.3% | 108% | 110% | 109% | 112% | 103% | 128% | 111% | 105% | 127% | 55.5% | 93% |
| O=C1NC(=O)C(=Cc2cn(CCCCCCn3c4ccccc4c(=O)c4ccccc43)c3ccccc23)C(=O)N1 | 82.5% | 67.2% | 85.8% | 86.7% | 34.2% | 96.1% | 73.3% | 92.4% | 96.8% | 92.3% | 96.8% | 77.4% | 95.8% | 69.1% | 127% | 94.5% | 65.7% | 93% | 104% | 94.1% |
| COc1ccc(/C=C\c2cc(OC)c(OC)c(OC)c2)cc1NS(=O)(=O)c1ccc(Cl)cc1 | 75.3% | 70.9% | 73.1% | 83.9% | 84.1% | 37% | 25.9% | 58.9% | 78% | 73.6% | 94% | 36.8% | 59.5% | 66% | 65.8% | 79.4% | 69.3% | 82.6% | 69% | 62.4% |
| COc1cc2c(c(OC)c1OC)-c1ccc([O-])c(=O)cc1[C@@H](NC(C)=O)CC2.COc1cc2c(c(OC)c1OC)-c1ccc([O-])c(=O)cc1[C@@H](NC(C)=O)CC2.[Cu+2] | 27.1% | 37.8% | 57% | 27.4% | 5.2% (active) | 9.89% (active) | -24.5% (active) | 45.1% | 43% | 9.04% (active) | 4.95% (active) | 2.76% (active) | 52.5% | 35.5% | 13.4% | 27.1% | 18.7% | -17.2% (active) | 45.1% | 7.83% (active) |
| CNC12C3C4C1C1C2C3C41C(=O)N[C@H](C(=O)N(C)[C@H](C[C@@H](OC(C)=O)c1nc(C(=O)N[C@@H](Cc2ccccc2)C[C@H](C)C(=O)OC)cs1)C(C)C)C1CC1 (stereo not given in full) | 7.82% (active) | 11.2% | 48.5% | 22.1% | 14.8% | -15.3% (active) | -27.4% (active) | 17.7% | 15.5% | -46.5% (active) | -1.19% (active) | 0.86% (active) | 34% | 0.928% (active) | 25.5% | 14.4% | 7.26% (active) | -1.2% (active) | 41.1% | 4.03% (active) |
| CC(C)CCC1(CCCl)C(=O)NC(=O)NC1=O | 99.6% | 96.6% | 101% | 106% | 101% | 91.2% | 104% | 91% | 96.1% | 110% | 107% | 116% | 95.3% | 101% | 98.1% | 109% | 96.2% | 100% | 91.1% | 96.7% |
| Cc1ccc(C(Cc2ccccc2)NCCO)cc1 (stereo not given) | 101% | 97.2% | 96.4% | 80.3% | 105% | 74.8% | 52.3% | 69.2% | 80.8% | 82.1% | 104% | 104% | 97.2% | 103% | 99.2% | 98% | 98.3% | 85.1% | 92% | 87% |
